According to the supplement of paper PMC6411743:
± gives the standard deviation of the averaged measurements. The full data set covers some 6,200 targets. This sample favours those with the largest changes.

Compound: Nc1ncnc2c1ncn2[C@@H]1O[C@H](COP(=O)(O)OP(=O)(O)NP(=O)(O)O)[C@@H](O)[C@H]1O [adenylyl imidodiphosphate]
Assay: NP40-soluble protein abundance relative to vehicle (solubility fold change) (ratio); higher = more soluble protein in presence of AMP-PNP
In short: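 Values are fold changes against the detergent-processed vehicle, based on vsn-normalised intensities. Jurkat crude lysate was treated at eight concentrations from 0.1 to 10 mM (10 min at room temperature, then 3 min at 37 °C), solubilised with 0.8% NP40 and benzonase, ultracentrifuged and analysed by TMT-labelled LC-MS/MS over three independent experiments.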

UniProt Q9UGJ1, sequence (Q9UGJ1 whole entry, one chain of several): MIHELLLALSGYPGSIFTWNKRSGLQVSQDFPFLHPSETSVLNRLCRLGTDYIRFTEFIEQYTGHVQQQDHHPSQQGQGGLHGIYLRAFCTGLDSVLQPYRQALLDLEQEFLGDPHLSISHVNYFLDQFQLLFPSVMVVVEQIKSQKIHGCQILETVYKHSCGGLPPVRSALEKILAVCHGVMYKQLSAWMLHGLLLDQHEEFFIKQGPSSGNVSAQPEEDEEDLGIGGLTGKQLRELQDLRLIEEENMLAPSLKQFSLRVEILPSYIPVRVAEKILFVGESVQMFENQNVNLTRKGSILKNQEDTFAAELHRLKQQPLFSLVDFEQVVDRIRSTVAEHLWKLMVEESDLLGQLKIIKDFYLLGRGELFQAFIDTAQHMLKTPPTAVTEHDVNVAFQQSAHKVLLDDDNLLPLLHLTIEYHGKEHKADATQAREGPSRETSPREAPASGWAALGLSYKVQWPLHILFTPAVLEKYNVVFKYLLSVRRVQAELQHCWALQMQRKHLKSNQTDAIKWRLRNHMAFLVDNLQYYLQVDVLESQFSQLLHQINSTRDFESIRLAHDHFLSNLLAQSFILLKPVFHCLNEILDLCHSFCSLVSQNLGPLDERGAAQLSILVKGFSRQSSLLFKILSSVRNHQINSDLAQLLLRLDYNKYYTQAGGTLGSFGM
UniProt Q9P0J0, sequence (Q9P0J0 whole entry): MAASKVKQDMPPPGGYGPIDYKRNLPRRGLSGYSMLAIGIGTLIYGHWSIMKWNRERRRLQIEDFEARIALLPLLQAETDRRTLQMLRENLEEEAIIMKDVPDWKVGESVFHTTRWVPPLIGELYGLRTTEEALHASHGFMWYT
UniProt Q9P1W8, sequence (Q9P1W8 whole entry): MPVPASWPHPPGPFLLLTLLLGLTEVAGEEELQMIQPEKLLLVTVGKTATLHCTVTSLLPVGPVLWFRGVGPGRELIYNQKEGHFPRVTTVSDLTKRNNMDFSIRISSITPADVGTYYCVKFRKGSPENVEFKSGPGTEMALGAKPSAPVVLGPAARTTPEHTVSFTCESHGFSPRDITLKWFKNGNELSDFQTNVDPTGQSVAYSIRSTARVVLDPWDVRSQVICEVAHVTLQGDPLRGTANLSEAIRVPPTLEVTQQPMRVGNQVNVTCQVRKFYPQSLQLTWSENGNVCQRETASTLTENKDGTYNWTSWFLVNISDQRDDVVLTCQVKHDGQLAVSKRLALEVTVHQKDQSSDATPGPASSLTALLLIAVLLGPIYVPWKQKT
UniProt Q9UL63, sequence (Q9UL63 whole entry, one chain of several): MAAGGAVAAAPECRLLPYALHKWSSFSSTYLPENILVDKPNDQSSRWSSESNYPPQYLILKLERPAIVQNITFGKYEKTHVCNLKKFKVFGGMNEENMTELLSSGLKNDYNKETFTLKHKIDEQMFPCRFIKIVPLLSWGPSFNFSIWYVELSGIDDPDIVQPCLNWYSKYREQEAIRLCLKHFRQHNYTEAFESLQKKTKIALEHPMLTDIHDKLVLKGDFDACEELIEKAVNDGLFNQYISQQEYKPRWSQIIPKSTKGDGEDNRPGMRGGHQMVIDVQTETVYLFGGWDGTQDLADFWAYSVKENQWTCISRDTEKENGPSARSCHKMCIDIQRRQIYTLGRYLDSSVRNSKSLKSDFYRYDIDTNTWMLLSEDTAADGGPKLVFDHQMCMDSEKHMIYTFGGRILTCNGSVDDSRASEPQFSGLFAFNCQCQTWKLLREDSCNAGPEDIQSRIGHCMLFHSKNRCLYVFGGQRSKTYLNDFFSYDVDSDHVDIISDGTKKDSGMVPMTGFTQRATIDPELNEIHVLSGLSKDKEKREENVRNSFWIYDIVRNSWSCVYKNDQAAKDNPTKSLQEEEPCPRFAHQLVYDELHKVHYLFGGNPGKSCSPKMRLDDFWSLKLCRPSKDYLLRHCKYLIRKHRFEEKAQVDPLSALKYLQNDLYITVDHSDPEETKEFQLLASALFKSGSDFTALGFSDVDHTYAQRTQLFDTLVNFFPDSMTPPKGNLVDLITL
UniProt Q9UHP3, sequence (Q9UHP3 whole entry): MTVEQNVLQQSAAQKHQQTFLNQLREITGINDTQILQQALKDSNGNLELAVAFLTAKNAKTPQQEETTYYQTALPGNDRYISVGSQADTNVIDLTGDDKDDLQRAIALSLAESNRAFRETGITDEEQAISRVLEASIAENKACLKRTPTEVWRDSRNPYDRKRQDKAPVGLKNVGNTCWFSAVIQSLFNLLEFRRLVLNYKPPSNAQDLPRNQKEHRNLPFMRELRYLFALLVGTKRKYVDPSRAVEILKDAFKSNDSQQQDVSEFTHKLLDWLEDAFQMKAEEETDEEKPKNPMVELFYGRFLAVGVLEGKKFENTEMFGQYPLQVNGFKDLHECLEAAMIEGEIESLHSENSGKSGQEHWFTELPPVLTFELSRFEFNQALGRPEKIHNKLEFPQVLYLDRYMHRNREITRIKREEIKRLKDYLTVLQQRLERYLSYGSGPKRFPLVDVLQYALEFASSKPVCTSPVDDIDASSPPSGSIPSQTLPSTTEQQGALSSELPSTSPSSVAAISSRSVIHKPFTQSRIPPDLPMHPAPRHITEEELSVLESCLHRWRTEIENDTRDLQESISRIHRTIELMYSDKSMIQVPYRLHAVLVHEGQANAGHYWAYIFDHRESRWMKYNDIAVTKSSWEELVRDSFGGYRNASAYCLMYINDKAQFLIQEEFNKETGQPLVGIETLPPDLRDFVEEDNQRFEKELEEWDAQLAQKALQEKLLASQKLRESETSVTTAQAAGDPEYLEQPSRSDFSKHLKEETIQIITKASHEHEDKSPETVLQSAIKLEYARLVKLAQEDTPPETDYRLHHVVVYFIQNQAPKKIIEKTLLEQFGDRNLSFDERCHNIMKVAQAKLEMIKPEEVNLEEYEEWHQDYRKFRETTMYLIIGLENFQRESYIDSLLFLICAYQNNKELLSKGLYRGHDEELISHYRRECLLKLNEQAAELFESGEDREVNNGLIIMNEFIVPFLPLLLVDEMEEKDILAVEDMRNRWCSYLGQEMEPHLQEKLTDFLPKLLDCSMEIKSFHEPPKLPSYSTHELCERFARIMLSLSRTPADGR
UniProt Q9BRT2, sequence (Q9BRT2 whole entry, one chain of several): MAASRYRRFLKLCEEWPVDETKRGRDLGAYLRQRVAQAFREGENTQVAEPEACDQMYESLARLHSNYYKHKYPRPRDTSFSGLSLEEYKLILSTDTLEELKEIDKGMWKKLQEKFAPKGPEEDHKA
UniProt Q9HCD5, sequence (Q9HCD5 whole entry): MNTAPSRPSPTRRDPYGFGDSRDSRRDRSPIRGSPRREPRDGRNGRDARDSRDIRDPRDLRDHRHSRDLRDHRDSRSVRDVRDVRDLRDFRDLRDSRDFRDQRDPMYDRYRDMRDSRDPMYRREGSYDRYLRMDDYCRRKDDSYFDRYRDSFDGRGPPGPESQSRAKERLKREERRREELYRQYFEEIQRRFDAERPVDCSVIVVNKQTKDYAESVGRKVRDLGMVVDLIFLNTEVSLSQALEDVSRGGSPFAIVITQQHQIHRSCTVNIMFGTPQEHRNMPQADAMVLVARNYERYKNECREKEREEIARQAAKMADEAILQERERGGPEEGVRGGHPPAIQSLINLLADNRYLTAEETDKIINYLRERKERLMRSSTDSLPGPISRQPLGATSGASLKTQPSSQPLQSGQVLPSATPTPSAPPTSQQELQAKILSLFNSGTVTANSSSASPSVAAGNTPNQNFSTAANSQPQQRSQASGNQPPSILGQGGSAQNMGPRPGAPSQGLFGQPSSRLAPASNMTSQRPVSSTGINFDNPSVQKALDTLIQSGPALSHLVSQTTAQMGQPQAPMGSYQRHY
UniProt Q96FZ7, sequence (Q96FZ7 whole entry): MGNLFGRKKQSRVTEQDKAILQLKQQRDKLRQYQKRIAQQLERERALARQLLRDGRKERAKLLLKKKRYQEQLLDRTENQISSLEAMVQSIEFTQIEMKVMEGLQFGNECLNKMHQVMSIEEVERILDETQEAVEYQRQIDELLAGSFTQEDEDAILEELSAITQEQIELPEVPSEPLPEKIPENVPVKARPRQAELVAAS
UniProt Q9UHV9, sequence (Q9UHV9 whole entry): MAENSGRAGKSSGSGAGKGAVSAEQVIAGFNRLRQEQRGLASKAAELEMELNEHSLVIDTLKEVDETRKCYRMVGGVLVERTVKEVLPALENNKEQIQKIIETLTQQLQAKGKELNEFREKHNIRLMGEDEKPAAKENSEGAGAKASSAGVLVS
UniProt Q9NYF8, sequence (Q9NYF8 whole entry, one chain of several): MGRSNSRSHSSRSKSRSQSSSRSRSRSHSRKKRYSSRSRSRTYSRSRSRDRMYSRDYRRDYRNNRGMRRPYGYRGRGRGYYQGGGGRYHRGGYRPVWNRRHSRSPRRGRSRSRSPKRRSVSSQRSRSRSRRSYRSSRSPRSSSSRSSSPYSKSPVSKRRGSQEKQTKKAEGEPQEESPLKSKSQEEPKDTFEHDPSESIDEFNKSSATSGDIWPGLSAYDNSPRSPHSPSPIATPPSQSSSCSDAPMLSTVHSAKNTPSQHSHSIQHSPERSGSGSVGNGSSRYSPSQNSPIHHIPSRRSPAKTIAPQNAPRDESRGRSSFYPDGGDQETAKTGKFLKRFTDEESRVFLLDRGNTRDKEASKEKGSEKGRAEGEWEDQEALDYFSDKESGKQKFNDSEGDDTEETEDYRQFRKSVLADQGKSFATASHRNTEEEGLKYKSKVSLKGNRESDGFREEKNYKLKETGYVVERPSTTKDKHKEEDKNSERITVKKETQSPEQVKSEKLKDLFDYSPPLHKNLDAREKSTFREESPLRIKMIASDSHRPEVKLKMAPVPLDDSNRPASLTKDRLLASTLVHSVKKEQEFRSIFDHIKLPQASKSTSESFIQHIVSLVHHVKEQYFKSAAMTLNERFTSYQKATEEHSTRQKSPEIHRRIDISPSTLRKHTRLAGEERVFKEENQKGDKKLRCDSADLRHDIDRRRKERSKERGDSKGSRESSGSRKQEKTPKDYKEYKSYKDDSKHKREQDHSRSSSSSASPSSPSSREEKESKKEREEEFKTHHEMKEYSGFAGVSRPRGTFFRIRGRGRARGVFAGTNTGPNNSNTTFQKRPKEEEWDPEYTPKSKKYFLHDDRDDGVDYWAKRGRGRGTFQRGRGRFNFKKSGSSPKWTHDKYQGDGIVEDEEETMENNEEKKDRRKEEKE

Target	NP40-soluble protein abundance (concentration: 1mM)	NP40-soluble protein abundance (concentration: 2mM)	NP40-soluble protein abundance (concentration: 4mM)	NP40-soluble protein abundance (concentration: 6mM)	NP40-soluble protein abundance (concentration: 8mM)	NP40-soluble protein abundance (concentration: 10mM)
PFDN2 (UniProt Q9UHV9)	1.05 ± 0.084	1.11 ± 0.11	0.986 ± 0.062	0.928 ± 0.1	0.85 ± 0.016	0.941 ± 0.083
ACAT2 (UniProt Q9BWD1)	0.987 ± 0.021	0.996 ± 0.038	0.931 ± 0.021	0.967 ± 0.017	0.951 ± 0.021	0.92 ± 0.02
PPCS (UniProt Q9HAB8)	1.03 ± 0.033	0.981 ± 0.038	1.01 ± 0.028	1.03 ± 0.02	1.03 ± 0.026	1.04 ± 0.021
NOP58 (UniProt Q9Y2X3)	1.11 ± 0.021	1.17 ± 0.013	1.17 ± 0.014	1.24 ± 0.054	1.32 ± 0.033	1.46 ± 0.057
NANS (UniProt Q9NR45)	0.981 ± 0.015	0.932 ± 0.043	0.939 ± 0.011	0.954 ± 0.015	0.948 ± 0.036	0.918 ± 0.027
MCEE (UniProt Q96PE7)	0.998 ± 0.04	1.01 ± 0.04	0.997 ± 0.046	1.06 ± 0.036	1.03 ± 0.08	1.05 ± 0.1
SORT1 (UniProt Q99523)	0.99 ± 0.034	1.05 ± 0.089	0.995 ± 0.063	1.03 ± 0.055	1.03 ± 0.036	1.03 ± 0.047
CHMP6 (UniProt Q96FZ7)	1.03 ± 0.028	1.05 ± 0.022	1.03 ± 0.038	1.01 ± 0.03	1.02 ± 0.032	0.964 ± 0.033
PUS7 (UniProt Q96PZ0)	1.03 ± 0.035	1.002 ± 0.0077	1.04 ± 0.019	1.008 ± 0.009	1.01 ± 0.015	1.01 ± 0.028
DNAJC7 (UniProt Q99615)	1.02 ± 0.012	1.05 ± 0.052	1.01 ± 0.015	1.03 ± 0.016	1.02 ± 0.013	1.04 ± 0.024
UniProt Q9NUY8|Q9NUY8-2	0.961 ± 0.0094	0.999 ± 0.026	0.986 ± 0.014	1 ± 0.035	0.991 ± 0.027	1.01 ± 0.031
UniProt Q9NSG2|Q9NSG2-2|Q9NSG2-3	0.991 ± 0.028	0.991 ± 0.015	0.993 ± 0.011	0.955 ± 0.022	0.964 ± 0.031	0.968 ± 0.015
UniProt Q9Y3B4	0.976 ± 0.061	0.981 ± 0.076	0.993 ± 0.019	0.968 ± 0.016	1.05 ± 0.051	1.01 ± 0.06
UniProt Q96K49|Q96K49-2	0.99 ± 0.013	1.01 ± 0.027	0.984 ± 0.026	0.9718 ± 0.005	0.9653 ± 0.0019	0.9716 ± 0.0066
UniProt Q9BRG1|K7EKV4	1.04 ± 0.028	0.957 ± 0.094	1.02 ± 0.063	0.931 ± 0.043	0.982 ± 0.071	0.942 ± 0.099
UniProt Q9HC36	1.05 ± 0.047	1.1 ± 0.088	1.23 ± 0.12	1.37 ± 0.18	1.51 ± 0.22	1.6 ± 0.28
SMARCD1 (UniProt Q96GM5)	1.01 ± 0.085	0.97 ± 0.12	1.03 ± 0.11	1.01 ± 0.12	1.03 ± 0.12	1.01 ± 0.12
CBX8 (UniProt Q9HC52)	1.08 ± 0.015	1.1 ± 0.04	1.13 ± 0.018	1.23 ± 0.028	1.33 ± 0.062	1.39 ± 0.044
UniProt Q9ULE6	0.981 ± 0.025	0.96 ± 0.013	1.01 ± 0.02	0.959 ± 0.027	0.957 ± 0.016	0.944 ± 0.025
RTN4 (UniProt Q9NQC3)	1.05 ± 0.014	1.07 ± 0.057	1.04 ± 0.028	1.02 ± 0.014	1.01 ± 0.032	1.03 ± 0.065

Target	NP40-soluble protein abundance (concentration: 1mM)	NP40-soluble protein abundance (concentration: 2mM)	NP40-soluble protein abundance (concentration: 4mM)	NP40-soluble protein abundance (concentration: 6mM)	NP40-soluble protein abundance (concentration: 8mM)	NP40-soluble protein abundance (concentration: 10mM)
UniProt Q9ULV4|Q9ULV4-2|Q9ULV4-3	1.07 ± 0.04	1.11 ± 0.056	1.12 ± 0.026	1.26 ± 0.015	1.33 ± 0.018	1.39 ± 0.037
TIPIN (UniProt Q9BVW5)	0.948 ± 0.06	1.04 ± 0.14	0.933 ± 0.072	0.928 ± 0.063	0.911 ± 0.057	0.929 ± 0.093
ISCU (UniProt Q9H1K1)	1.01 ± 0.039	1.06 ± 0.018	0.987 ± 0.043	0.969 ± 0.03	0.96 ± 0.054	0.958 ± 0.047
UniProt Q9P0J0|Q9P0J0-2	0.912 ± 0.015	0.851 ± 0.095	0.89 ± 0.021	0.856 ± 0.017	0.877 ± 0.037	0.792 ± 0.047
ZNF48 (UniProt Q96MX3)	1.015 ± 0.0097	1.062 ± 0.0052	1.05 ± 0.033	1.06 ± 0.028	1.06 ± 0.017	1.12 ± 0.059
MOV10 (UniProt Q9HCE1)	0.952 ± 0.027	0.867 ± 0.15	0.932 ± 0.09	0.938 ± 0.032	0.944 ± 0.08	0.889 ± 0.12
UniProt Q96T76|Q96T76-8|Q96T76-9	0.964 ± 0.013	0.929 ± 0.082	0.972 ± 0.032	0.987 ± 0.036	1.002 ± 0.0053	0.9354 ± 0.0075
UniProt Q9P1W8|Q9P1W8-2	0.9928 ± 0.0047	1.04 ± 0.041	1.02 ± 0.018	1.0109 ± 0.00039	1.0171 ± 0.00063	1.024 ± 0.0042
DDX18 (UniProt Q9NVP1)	1.03 ± 0.045	1.03 ± 0.013	1.16 ± 0.046	1.24 ± 0.075	1.35 ± 0.12	1.43 ± 0.15
UniProt Q9Y2A7|Q9Y2A7-2	0.972 ± 0.026	0.974 ± 0.034	0.9706 ± 0.0091	1 ± 0.019	0.976 ± 0.02	0.985 ± 0.026
UniProt Q9UKT4|Q9UKT4-2	0.995 ± 0.029	1.03 ± 0.031	1.03 ± 0.072	1 ± 0.061	1.02 ± 0.092	1.02 ± 0.11
UniProt Q9BPZ3|D6R9Y1	0.981 ± 0.02	1.01 ± 0.044	0.945 ± 0.028	0.966 ± 0.051	0.929 ± 0.014	0.9085 ± 0.0067
REXO4 (UniProt Q9GZR2)	1.06 ± 0.047	1.09 ± 0.073	1.1 ± 0.038	1.17 ± 0.036	1.18 ± 0.039	1.21 ± 0.051
UniProt Q9NRY4	0.9859 ± 0.0086	0.971 ± 0.035	0.999 ± 0.028	0.984 ± 0.03	0.964 ± 0.036	0.935 ± 0.024
UniProt Q9UHP3|Q9UHP3-1|Q9UHP3-3	0.966 ± 0.013	0.997 ± 0.015	0.975 ± 0.026	0.963 ± 0.023	0.964 ± 0.013	0.971 ± 0.024
WDR12 (UniProt Q9GZL7)	0.997 ± 0.017	0.928 ± 0.082	0.979 ± 0.011	1 ± 0.028	0.999 ± 0.016	0.94 ± 0.033
UniProt Q9UGJ1|Q9UGJ1-2|H3BPU4	1.01 ± 0.037	1.01 ± 0.024	1.04 ± 0.05	1 ± 0.028	1 ± 0.091	1.03 ± 0.08
UniProt Q9Y2Y0|Q9Y2Y0-2	0.982 ± 0.014	0.972 ± 0.026	0.989 ± 0.036	0.988 ± 0.049	0.975 ± 0.032	0.953 ± 0.015
NCOA5 (UniProt Q9HCD5)	1.09 ± 0.062	1.18 ± 0.039	1.37 ± 0.081	1.73 ± 0.1	1.89 ± 0.14	2.17 ± 0.35
PUS3 (UniProt Q9BZE2)	1.01 ± 0.013	0.997 ± 0.0053	1 ± 0.026	1.03 ± 0.054	0.978 ± 0.032	0.974 ± 0.019

Target	NP40-soluble protein abundance (concentration: 1mM)	NP40-soluble protein abundance (concentration: 2mM)	NP40-soluble protein abundance (concentration: 4mM)	NP40-soluble protein abundance (concentration: 6mM)	NP40-soluble protein abundance (concentration: 8mM)	NP40-soluble protein abundance (concentration: 10mM)
UniProt Q9NYF8|Q9NYF8-2|Q9NYF8-3|E9PK91	1.1 ± 0.018	1.19 ± 0.08	1.19 ± 0.033	1.29 ± 0.1	1.31 ± 0.11	1.43 ± 0.12
UniProt Q96RL7|Q96RL7-2|Q96RL7-3|Q96RL7-4	0.982 ± 0.039	0.918 ± 0.098	0.969 ± 0.012	0.916 ± 0.024	0.949 ± 0.022	0.8993 ± 0.0069
UniProt Q9UBK8|Q9UBK8-2	0.928 ± 0.02	0.881 ± 0.038	0.916 ± 0.041	0.971 ± 0.031	0.94 ± 0.051	0.964 ± 0.049
C9orf78 (UniProt Q9NZ63)	0.999 ± 0.047	1.03 ± 0.038	0.982 ± 0.055	0.971 ± 0.036	0.966 ± 0.034	0.939 ± 0.078
UniProt Q9NQ29|Q9NQ29-3|Q9NQ29-2	1.02 ± 0.04	1.13 ± 0.12	1.11 ± 0.055	1.15 ± 0.027	1.15 ± 0.091	1.35 ± 0.098
DIDO1 (UniProt Q9BTC0)	1.1 ± 0.035	1.18 ± 0.093	1.23 ± 0.043	1.28 ± 0.12	1.27 ± 0.12	1.36 ± 0.12
MRPL9 (UniProt Q9BYD2)	1.04 ± 0.13	0.967 ± 0.13	1.03 ± 0.075	0.982 ± 0.09	1.01 ± 0.072	0.972 ± 0.15
SIPA1 (UniProt Q96FS4)	1.01 ± 0.037	1.013 ± 0.003	1.03 ± 0.025	1.05 ± 0.029	1.03 ± 0.036	1.04 ± 0.02
UniProt Q9BRT2|V5IRT4	1.03 ± 0.022	1.13 ± 0.11	1.03 ± 0.016	1.0141 ± 0.00091	1.025 ± 0.0039	1.011 ± 0.0053
UniProt Q9BZL4-4|Q9BZL4	1 ± 0.033	1.04 ± 0.036	1.01 ± 0.047	0.997 ± 0.023	0.978 ± 0.017	0.999 ± 0.015
UniProt Q9H8P0|H0Y9P9	0.933 ± 0.084	0.9132 ± 0.0065	0.948 ± 0.063	0.999 ± 0.14	1.02 ± 0.12	1.05 ± 0.15
CCDC115 (UniProt Q96NT0)	0.994 ± 0.046	1.01 ± 0.043	1.01 ± 0.035	1 ± 0.04	0.968 ± 0.06	0.992 ± 0.041
UniProt Q9NXR1|Q9NXR1-2|X5DR54	0.994 ± 0.029	1.07 ± 0.041	1.01 ± 0.025	0.978 ± 0.019	0.985 ± 0.026	0.9852 ± 0.0096
XPO7 (UniProt Q9UIA9)	0.973 ± 0.036	0.932 ± 0.035	0.96 ± 0.019	0.958 ± 0.037	0.966 ± 0.015	0.939 ± 0.03
DYNLRB1 (UniProt Q9NP97)	0.996 ± 0.011	1.04 ± 0.054	0.977 ± 0.03	1.01 ± 0.018	0.9949 ± 0.0057	1.01 ± 0.02
UniProt Q99828|Q99828-2	1.001 ± 0.0091	0.977 ± 0.03	0.993 ± 0.035	0.9794 ± 0.0058	0.949 ± 0.036	0.95 ± 0.025
UniProt Q96RG2|Q96RG2-2	0.9919 ± 0.0087	0.997 ± 0.048	1.02 ± 0.011	0.982 ± 0.021	1 ± 0.026	0.996 ± 0.024
ASF1A (UniProt Q9Y294)	0.958 ± 0.077	0.863 ± 0.091	0.904 ± 0.068	0.921 ± 0.037	0.946 ± 0.032	0.844 ± 0.11
UniProt Q9UL63|C9J7E8|Q9UL63-2	0.984 ± 0.065	0.968 ± 0.061	0.994 ± 0.041	0.937 ± 0.085	0.934 ± 0.092	0.922 ± 0.12
UniProt Q9H0W9|Q9H0W9-2	0.99 ± 0.035	0.972 ± 0.036	0.973 ± 0.029	0.974 ± 0.012	0.949 ± 0.043	0.935 ± 0.037
